From PubChem
A selection: hits, their analogues and other compounds. The true share with any hit is near 15%.
HCV inh = HCV inhibition; hit rate 3.4% among 340,000; Huh7.5.1 HCVcc-Cre infection, luciferase reporter, 44 h; AID 651820; Potency, µM (doses to about 41.8 µM), for inactives: at the top dose activity change, negative = inhibition, hits mostly inhibitors; also: potency is read from the fitted curve at half-maximal effect; % is scaled to controls: 0 for no effect and ±100 for the full control effect
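A cell-based infection assay in which seeded cells (1,000 per well) receive test compound after 4 h, are inoculated with HCVcc-Cre at approximately 0.5 moi, and are incubated 44 h before luminescence detection.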
Pf growth 48h = inhibits P. falciparum growth in the first generation, 48 h. P. falciparum luciferase growth in erythrocytes, 48 h. Potency, µM (titrated, usually from 28.7 µM), for inactives: at the highest dose activity change, negative = inhibition, hits mostly inhibitors. hit rate 5.9% among 310,000. AID 504832; also: potency is read from the fitted curve at half-maximal effect; % is scaled to controls: 0 for no effect and ±100 for the full control effect
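Luciferase-expressing parasites in RBCs, 2% Hct / 0.1% parasitemia final; RPMI 1640 + 0.5% Albumax; 37 C, 5% CO2, one generation; luminescence read-out, lower signal = inhibition.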
HCMV inh = blocks human cytomegalovirus replication; hit rate 4.5% among 410,000; HFF cells, HCMV-luciferase reporter, 72 h; hits give low values; activity change, negative = inhibition, % at 57.5 µM; AID 1259415; in the data active = activity change below about -60%; inconclusive = no clear call, values can overlap the other calls; inactive = above about -39%; also: % is scaled to controls: 0 for no effect and ±100 for the full control effect
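Luciferase read-out from HCMV-luciferase-infected HFFs (MOI 1 PFU/cell) 72 h post infection at 37C; compounds added after 16 h cell attachment; activity normalized between buffer-only basal and Salinomycin (10uM) inhibitor controls.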
SARS PLP yeast = inhibitors of SARS-CoV papain-like protease in yeast | S. cerevisiae expressing SARS-CoV PLpro, growth rescue | Potency, µM (highest dose often 32.9 µM), for the others: at the top dose activity, positive = growth rescue, most hits filed as activators | hit rate 0.19% among 330,000 | AID 485353; calls by dose curve; also: potency is read from the fitted curve at half-maximal effect; 0% is about no effect; nearly all actives have a fitted effect of over 55% in size
Pf growth 96h = P. falciparum growth inhibition at 96 hours. P. falciparum luciferase reporter growth, 96 h. Potency, µM (titrated, usually from 28.7 µM), inactives show at the top dose activity change, negative = inhibition, usual class: inhibitors. hit rate 6.9% among 320,000. AID 504834; also: potency is read from the fitted curve at half-maximal effect; % is scaled to controls: 0 for no effect and ±100 for the full control effect
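Cell-based qHTS: luciferase-tagged P. falciparum in erythrocytes (2% hematocrit, 0.05% parasitemia final) incubated with compounds for 96 hours, 37 C, 5% CO2; luciferase detection reagent then added and luminescence measured.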
Sm TGR block = S. mansoni TGR enzyme inhibition; Potency, µM (top dose mostly 114 µM), for inactives: at the highest dose activity change, negative = inhibition, hits mostly inhibitors; hit rate 3% among 360,000; Q962Y6; purified TGR, DTNB reduction, TNB absorbance 405 nm; AID 485364; also: potency is read from the fitted curve at half-maximal effect; % is scaled to controls: 0 for no effect and ±100 for the full control effect; nearly all actives have a fitted effect of over 60% in size
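Kinetic colorimetric format: TGR-catalysed, NADPH-driven DTNB reduction monitored via TNB absorbance. Enzyme dispensed at 20 nM; compound exposure 15 min at room temperature before reaction start.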
Starred values were filed as active, the others as inactive; u = inconclusive; x = no result shown. Unless noted, calls follow the shape of the dose curve; as a rule, active = well fitted curve in the direction sought with a large enough effect; inconclusive = small, poorly fitted or top-dose-only effect, or another doubt; inactive = no such curve, though single readings can be large; an effect the other way counts as inactive or inconclusive.

SMILES | HCV inh | Pf growth 48h | HCMV inh | SARS PLP yeast | Pf growth 96h | Sm TGR block
COC(=O)c1cc2ccsc2n1CC(=O)Nc1ccc(N(C)C)cc1 | u | 35% | -23 | -7% | -24% | 5%
OC[C@@H]1CN(CCc2ccccc2)C[C@H](n2cnc3c(NCc4ccc(F)cc4)ncnc32)O1 | x | x | -66* | x | x | x
O=C(COC(=O)/C=C/c1ccc(F)cc1)NC1CCCCCC1 | 3% | x | -1 | 8% | x | x
CC(=O)COC(=O)C1=NN(c2ccccc2)C(=O)CC1 | 33% | 31% | 12 | -3% | 46% | 3%
CCOC(=O)c1cc2c(=O)n3cccc(C)c3nc2n(Cc2ccco2)c1=NC(=O)c1cccnc1 | u | u | -9 | 1% | u | 5.6µM*
CCn1c(=O)c(=O)[nH]c2cc(C(=O)N3CCN(Cc4ccc5c(c4)OCO5)CC3)ccc21 | -7% | 0% | -3 | 1% | 0% | -3%
CCCCNC(=O)C1(C)CCCCCN1Cc1cccc2c(OC)cc(C(=O)OCC)cc12 (centres undefined) | x | x | 15 | x | x | x
CCN(CC(=O)N1CCN(C)CC1)S(=O)(=O)c1ccc(Cl)cc1 | -5% | -14% | 15 | 8% | 9.3µM* | 6%
Cc1ccc(S(=O)(=O)N2[C@@H](c3ccc(Cl)cc3)C(C(=O)O)=CC[C@H]2c2ccc3c(c2)OCO3)cc1 | 18% | 9.3µM* | -9 | 0% | 8.3µM* | -17%
O=C(NC(Cc1ccccc1)c1ccc2c(c1)OCCCO2)c1ccc(F)cc1 (centres undefined) | u | x | 6 | 10% | 9.3µM* | -16%
CCOC(=O)c1sc(NNC(=O)c2ccc(C)cc2)nc1C | -18% | u | 39 | 2% | -8% | 7%
CCOC(=O)c1ccc(NS(=O)(=O)c2c(N)n(C)c(=O)n(C)c2=O)cc1 | 10µM* | x | u | x | x | x
COc1ccc(C(C(=O)NCC2CCCO2)N(Cc2cccs2)C(=O)c2snc(C(N)=O)c2N)cc1OC (centres undefined) | -3% | u | -30 | 2% | u | -12%
CCOC(=O)[C@H]1[C@H]2COc3ccc(OC)cc3[C@@H]2N2C(=O)c3cc(C)ccc3NC(=O)[C@@]12C | -17% | u | -62* | 0% | u | 0%
COCc1cc(=O)[nH]c2cc(NC(=O)C3CC3)c(C)cc12 | 9% | 6% | 14 | 1% | 65% | 0%
CC(O)C1C=CC=CC(=O)OC2CC3OC4C5OC5(C)C(O)CC4(COC(=O)C(O)C(C)CCO1)C2(C)C31CO1 (centres undefined) | x | x | -98* | x | x | x
O=C(Nc1ccc2nc(-c3ccco3)c(-c3ccco3)nc2c1)N1CCN(c2ccccn2)CC1 | 7.9µM* | u | -24 | -3% | -30% | 2µM*
COc1ccc(CCN(C)Cc2ccc(OC)c(OCc3ccccc3)c2)cc1OC | -25% | u | 51 | -6% | 10µM* | 7%
O=C1NC(Cc2ccccc2)c2nc3ccc(Cl)cc3c(=O)n2-c2ccccc21 (centres undefined) | 12% | x | -8 | 1% | x | x
CC1C(=O)N(Cc2cn(CCC3OCCCO3)nn2)CCS(=O)(=O)N1Cc1ccc(-c2ccc(Cl)c(Cl)c2)cc1 (centres undefined) | x | x | -92* | x | x | x
CCOc1cc(S(=O)(=O)NCCc2cccc(C)c2)c(OCC)cc1-n1cnnn1 | -17% | 9.3µM* | -2 | -3% | 6.6µM* | -5%
COc1ccc(C(=O)Nn2c(C)nc3ccccc3c2=O)cc1[N+](=O)[O-] | 9% | x | -4 | 1% | u | -6%
COc1ccc(-c2cc(-c3nc4ccccn4c3NCc3ccccc3)ccc2OC)cc1 | u | x | -79* | -4% | x | x
Cc1ccc(S(=O)(=O)N2CCC(=O)N([C@H](COCc3ccc(Cl)cc3)Cc3ccccc3)CC2)cc1 | x | x | 6 | x | x | x
COc1ccc(N(C(=O)CCl)C(C(=O)NC2CCCCC2)c2cccnc2)cc1 (centres undefined) | 3.2µM* | u | -102* | -3% | u | 14µM*
SMILES | HCV inh | Pf growth 48h | HCMV inh | SARS PLP yeast | Pf growth 96h | Sm TGR block
Cc1cc(NC(=O)C2CC(c3ccc(Cl)cc3)=NO2)no1 (centres undefined) | 14% | -8% | -13 | 3% | -5% | 2%
COc1ccc(NC(=O)[C@@H]2CC=C[C@@H]3CCN(Cc4ccc(Cl)c(Cl)c4)C(=O)[C@@H]32)cc1 | 0.56µM* | x | u | x | x | x
COc1ccc(-c2[nH]ncc2CN(C)C(C)c2ccon2)c(OC)c1 (centres undefined) | 17% | 0% | -3 | 2% | u | -3%
COc1ccc(S(=O)(=O)Cc2ccc(C(=O)NC3CCCCCC3)o2)cc1 | u | 8% | 3 | -2% | 7.4µM* | -22%
COc1ccc(NC(=O)c2cc(-c3cccnc3)nc3c(C)c(C)ccc23)c(OC)c1 | 13µM* | u | 22 | -1% | 0.83µM* | 2%
COc1ccc(OC)c(C2=NOC(C(=O)Nc3cccc(C(C)=O)c3)C2)c1 (centres undefined) | -26% | 20% | 3 | 2% | 9.3µM* | -24%
CCOC(=O)N1CCC(N(CCN(C)C)C(=S)Nc2cccc(C)c2)CC1 | 13% | 15% | 11 | -11% | -2% | 5%
CC(C)N1C(=O)CC2(CC[N+](C)(CCOC(=O)C(c3ccccc3)c3ccccc3)CC2)C1=O (centres undefined) | 33% | 16% | 7 | 3% | 3% | 50µM*
CC(/C=C/c1ccccc1)=N\NC(=O)Cn1cncn1 | 10% | 8% | 20 | -3% | -1% | 9%
CCOc1ccccc1CN1CCNC(=O)C1CC(=O)N(C)CCc1ccccn1 (centres undefined) | -3% | -4% | -23 | -1% | u | u
O=C1NC(=Nc2cccc(Cl)c2)SC1Cc1cccc(Cl)c1Cl (centres undefined) | -25% | -10% | -78* | 0% | 10µM* | 8%
COCCN1C(=O)COCc2cc(-c3cnn(C)c3)ccc21 | x | x | 21 | x | x | x
C[C@@H]1CN([C@H](C)CO)C(=O)CCCn2nncc2CO[C@@H]1CN(C)C(=O)Nc1ccc2c(c1)OCO2 | x | x | -9 | x | x | x
CCOC(=O)c1nc(NNC(=O)c2ccc([N+](=O)[O-])cc2)sc1C | u | u | -97* | 2% | 3.3µM* | u
CC(NC(=O)Cc1ccc(S(=O)(=O)N2CCCCC2)cc1)c1ccccc1 (centres undefined) | -2% | 12µM* | 20 | 2% | 8.3µM* | -10%
O=C(NCCO)c1cccc(-c2cc(Nc3ccc(OC(F)(F)F)cc3)ncn2)c1 | x | x | -28 | x | x | x
Cn1c(=O)c2[nH]c(C(O)c3ccc(Cl)cc3)nc2n(C)c1=O (centres undefined) | u | x | -27 | x | x | x
Cc1ccc(S(=O)(=O)[N-]c2nc3ccccc3nc2-n2cc[n+](Cc3ccccc3)c2)cc1 | u | 4.1µM* | 128 | 0% | 1.5µM* | -36%
c1ccc2c(c1)OCC(CN1CCCCC1)O2 (centres undefined) | x | -3% | x | x | u | x
CCOC(=O)c1sc(N(Cc2ccccc2)C(=O)CCl)nc1C | 18µM* | u | -25 | -4% | -17% | 25µM*
O=C(CCc1nnc(Cc2ccc3c(c2)OCO3)o1)NCc1nc2ccccc2s1 | -14% | 1% | 51 | 0% | u | 28µM*
